Screens from PubChem.
SW480 rereplic: DNA re-replication induction in SW480 cells. Potency, µM (top dose mostly 46.1 µM), inactives show at the top dose re-replication activation, actives largely listed as activators. SW480 DNA re-replication, Hoechst DNA content imaging, 48 h. 340,000 tested, 1.8% active; note: % of control where 0% means no effect; nearly all actives have a fitted effect of over 55% in size
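Readout is total intensity of Hoechst-stained nuclei, excited at 405 nm and collected at 500-530 nm. Compound treatment lasted 48 hr at 37 C in 5% CO2 before staining.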
KB-V1 cytotox: KB-V1 MDR subline cytotoxicity; KB-V1 MDR cells viability, CellTiter-Glo, 72 h; Potency, µM (doses to about 46.1 µM), hits mostly cytotoxic; 400,000 tested, 3.4% active; AID 1347076; note: % is set by controls: 0 for no effect and ±100 for the full control effect; nearly all actives have a fitted effect of over 60% in size
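Cytotoxicity via CellTiter-Glo luminescence after 72 h compound exposure at 37 degrees C. Cells: drug-selected KB-V1 line, DMEM phenol-red free plus 10% FBS. Compounds tested at multiple concentrations; normalized data fitted to concentration-effect curves.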
HT1080NT lethal: kills 2HG-producing HT-1080-NT fibrosarcoma cells; HT-1080-NT fibrosarcoma viability, CellTiter-Glo ATP luminescence, 48 h; Potency, µM (doses to about 46.1 µM), for the others: at the highest dose activity, negative = less viability, actives largely listed as cytotoxic; 360,000 tested, 1.6% active; AID 686970;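 note: NT is the 2HG producing partner of a matched IDH1 knockdown line; 0% = DMSO-treated cells and -100% = media-only wells without cells; nearly all actives have a fitted effect of over 55% in size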
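Compounds were tested in concentration-response format on HT-1080-NT cells for 48 hours at 37 degrees C. Cell viability came from CellTiter-Glo luminescence; curves were classified by r2, response magnitude and activity.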
HT1080 IDH1KD tx: HT-1080 IDH1 knockdown cell toxicity (counter line); HT-1080 IDH1 knockdown viability, ATP luminescence, 48 h; Potency, µM (titrated, usually from 46.1 µM), for inactives: at the highest dose activity, negative = toxicity, actives largely listed as cytotoxic; 360,000 tested, 2% active;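 note: 0% = DMSO wells and -100% = cell-free medium wells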
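Cytotoxicity counter-line: IDH1KD HT-1080, 48 h, CellTiter-Glo. Curves classed by r2, magnitude and activity.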
MCF10A rereplic: inducers of DNA re-replication in MCF 10A breast cells. MCF 10A DNA re-replication, Hoechst nuclear intensity, 48 h. Potency, µM (doses to about 46.1 µM), without a hit: top-dose activity, positive = re-replication, actives largely listed as activators. 350,000 tested, 2.9% active; note: % of control where 0% means no effect; nearly all actives have a fitted effect of over 50% in size
KB-3-1 cytotox: KB-3-1 parental cell cytotoxicity. KB-3-1 viability, CellTiter-Glo ATP luminescence, 72 h. Potency, µM (top dose mostly 46.1 µM), hits mostly cytotoxic. 400,000 tested, 1.4% active. AID 1347075; note: % is set by controls: 0 for no effect and ±100 for the full control effect; nearly all actives have a fitted effect of over 60% in size
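Viability of parental KB-3-1 cells, measured by CellTiter-Glo luminescence, followed a 72 h incubation at 37 °C with pinned compounds in phenol-red-free DMEM containing 10% FBS.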
The depositor's hits bear a star. Most compounds without a hit are left out; they make up all but 7.9% or so of the library. Calls come from the whole dose curve; as a rule, active = well fitted curve in the direction sought with a large enough effect; inconclusive = small, poorly fitted or top-dose-only effect, or another doubt; inactive = no such curve, though single readings can be large; an effect the other way counts as inactive or inconclusive. Potency is the fitted concentration of half-maximal effect.

For CCCCNc1ccc2c3c(cccc13)C(=O)N(CCCC)C2=O the results were SW480 rereplic 20.6µM*, KB-V1 cytotox inconclusive, HT1080NT lethal inconclusive, HT1080 IDH1KD tx inconclusive, MCF10A rereplic 7.31µM* and KB-3-1 cytotox inactive.
`Cc1noc(C)c1C(=O)Nc1nc(-c2ccc(F)c(F)c2)cs1` gave SW480 rereplic -8.2%, KB-V1 cytotox 20.6µM*, HT1080NT lethal -4.8%, HT1080 IDH1KD tx 10.9%, MCF10A rereplic -6.2% and KB-3-1 cytotox inactive.
CN(C)Cc1csc(NC(=O)Nc2ccccc2-c2ccccc2)n1 was read as KB-V1 cytotox inactive, HT1080NT lethal inconclusive, HT1080 IDH1KD tx inconclusive and KB-3-1 cytotox inactive.
Screening CNc1nc(C)c(C(=O)OCc2ccccc2)s1 returned SW480 rereplic 0.5%, KB-V1 cytotox 20.6µM*, HT1080NT lethal 3.1%, HT1080 IDH1KD tx 0.3%, MCF10A rereplic inconclusive and KB-3-1 cytotox inactive.
`Cc1cc(N2CCN(C)CC2)nc2ccc(NC(=O)Nc3cccc(Cl)c3)cc12` gave KB-V1 cytotox inactive and KB-3-1 cytotox inactive.
O=C(CCl)N1c2ccccc2Oc2ccc3ccccc3c21 was read as SW480 rereplic 5.8µM*, KB-V1 cytotox inconclusive, HT1080NT lethal inconclusive, HT1080 IDH1KD tx 16.4µM*, MCF10A rereplic 18.4µM* and KB-3-1 cytotox inactive.
Screening CC(COc1ccccc1)N1CCC(CO)(CCc2ccccc2)CC1 (stereo not given) returned SW480 rereplic 19.7%, KB-V1 cytotox inconclusive, HT1080NT lethal 16.4µM*, HT1080 IDH1KD tx inconclusive, MCF10A rereplic inconclusive and KB-3-1 cytotox inactive.
For CCOc1ccc(C(=O)CCN2CCCCC2)cc1 the results were SW480 rereplic 23.6%, KB-V1 cytotox inactive, HT1080NT lethal inconclusive, HT1080 IDH1KD tx -22.1%, MCF10A rereplic inconclusive and KB-3-1 cytotox inactive.
`O=C(CBr)N1CCc2ccccc2C(c2ccccc2)C1` (stereo not given) gave SW480 rereplic -54.2%, KB-V1 cytotox inactive, HT1080NT lethal 25.9µM*, HT1080 IDH1KD tx 20.6µM*, MCF10A rereplic 0.0% and KB-3-1 cytotox inactive.
For Cc1cc(/C=N/NC(N)=S)c(C)n1-c1ccc(Br)cc1 the results were SW480 rereplic 11.2%, KB-V1 cytotox inconclusive, HT1080NT lethal inconclusive, HT1080 IDH1KD tx inconclusive, MCF10A rereplic inconclusive and KB-3-1 cytotox inactive.
Screening CCCCCCCCCCCCCCCC[n+]1ccc(C)c2ccccc21 returned KB-V1 cytotox 13µM* and KB-3-1 cytotox 3.66µM*.
O=C(COC(=O)c1ccc([N+](=O)[O-])cc1)Nc1cccnc1Cl was read as SW480 rereplic -6.0%, KB-V1 cytotox inactive, HT1080NT lethal 9.7%, HT1080 IDH1KD tx 7.2%, MCF10A rereplic -1.0% and KB-3-1 cytotox inconclusive.
For COc1ccc(-c2cc(C(C)=O)c(C)n2CCC(=O)Nc2ccc(C)cc2Cl)cc1 the results were KB-V1 cytotox inactive and KB-3-1 cytotox inactive.
COc1ccc(OC)c(NC(=O)C2(C)CCN2Cc2ccccc2Cl)c1 (stereo not given) was read as KB-V1 cytotox inactive, HT1080NT lethal -17.4%, HT1080 IDH1KD tx -34.5% and KB-3-1 cytotox inactive.
